# Values without a mark were called inactive.
# Experiments:
# Test in all cases: log2 ratio of Biotin-Ahx-Ub-VS probe labelling (fragment/DMSO); higher = less target engagement (more negative = stronger competition), active = hit call of the paper (q ≤ 0.05, log2 ratio ≤ -1)
# Settings in all cases: compound concentration: 200 uM; treatment time: 3 h
# [1] = target: T1, OTUD6B (UniProt Q8N6M0)
# T1 sequence (whole entry): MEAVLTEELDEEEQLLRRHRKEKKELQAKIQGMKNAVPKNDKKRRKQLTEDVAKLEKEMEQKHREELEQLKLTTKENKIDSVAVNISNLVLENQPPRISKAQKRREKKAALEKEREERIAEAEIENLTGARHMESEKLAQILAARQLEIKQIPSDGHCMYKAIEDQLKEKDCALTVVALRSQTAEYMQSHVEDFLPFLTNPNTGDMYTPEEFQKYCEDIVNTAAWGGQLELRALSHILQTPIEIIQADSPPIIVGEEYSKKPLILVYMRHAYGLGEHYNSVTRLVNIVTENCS
# Procedure, shortened: (§1)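 Labelled DUBs from HEK293T lysate were NeutrAvidin-enriched, digested with LysC and trypsin, and run by diaPASEF LC-MS/MS. Before that, each 495 µg sample in Tris/CHAPS/IGEPAL buffer with protease inhibitors was treated in triplicate with fragment at 200 µM or vehicle for 3 h, then with Biotin-Ahx-Ub-VS at 0.5 µM final for 1 h. Values are average log2 ratios of fragment over vehicle by unpaired t-test, based on global-median-normalised Spectronaut label-free quantities from proteins with ≥2 unique peptides.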
# [2] = target: T2, OTUD7B (UniProt Q6GQQ9)
# T2 sequence (whole entry): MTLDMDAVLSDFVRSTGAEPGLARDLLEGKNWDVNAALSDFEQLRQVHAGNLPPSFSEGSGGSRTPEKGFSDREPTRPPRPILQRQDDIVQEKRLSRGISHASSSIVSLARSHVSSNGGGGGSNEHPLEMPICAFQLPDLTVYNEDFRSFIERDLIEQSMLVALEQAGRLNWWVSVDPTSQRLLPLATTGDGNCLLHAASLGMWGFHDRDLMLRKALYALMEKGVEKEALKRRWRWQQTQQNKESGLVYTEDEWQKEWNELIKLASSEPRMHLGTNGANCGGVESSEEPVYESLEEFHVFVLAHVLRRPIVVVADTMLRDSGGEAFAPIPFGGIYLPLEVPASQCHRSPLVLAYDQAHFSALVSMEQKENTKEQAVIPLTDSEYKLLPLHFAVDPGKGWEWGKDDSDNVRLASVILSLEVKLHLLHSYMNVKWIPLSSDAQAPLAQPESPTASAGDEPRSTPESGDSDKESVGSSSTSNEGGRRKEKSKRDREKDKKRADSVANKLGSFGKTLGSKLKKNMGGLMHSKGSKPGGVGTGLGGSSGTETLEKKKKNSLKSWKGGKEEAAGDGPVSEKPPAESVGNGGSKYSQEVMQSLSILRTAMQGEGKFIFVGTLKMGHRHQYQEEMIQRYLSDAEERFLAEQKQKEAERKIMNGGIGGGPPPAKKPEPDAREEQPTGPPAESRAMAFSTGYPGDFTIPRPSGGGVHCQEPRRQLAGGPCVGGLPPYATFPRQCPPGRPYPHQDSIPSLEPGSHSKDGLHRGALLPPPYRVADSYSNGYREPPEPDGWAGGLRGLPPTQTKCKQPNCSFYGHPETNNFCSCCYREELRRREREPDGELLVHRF
# Procedure, shortened: as §1
# [3] = target: PRPF8 (UniProt Q6P2Q9)
# Procedure, shortened: as §1
# [4] = target: T3, PSMD7 (UniProt P51665)
# T3 sequence (whole entry): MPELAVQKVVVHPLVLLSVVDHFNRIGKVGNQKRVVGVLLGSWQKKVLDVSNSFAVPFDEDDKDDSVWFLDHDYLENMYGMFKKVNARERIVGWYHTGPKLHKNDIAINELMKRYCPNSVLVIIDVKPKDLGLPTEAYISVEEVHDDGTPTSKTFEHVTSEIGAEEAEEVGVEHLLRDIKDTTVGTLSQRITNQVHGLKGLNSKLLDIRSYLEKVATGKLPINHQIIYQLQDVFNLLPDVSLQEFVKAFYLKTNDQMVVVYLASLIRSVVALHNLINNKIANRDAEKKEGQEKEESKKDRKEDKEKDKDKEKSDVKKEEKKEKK
# Procedure, shortened: as §1
# [5] = target: UCHL1 (UniProt P09936)
# Procedure, shortened: as §1
# [6] = target: T4, UCHL3 (UniProt P15374)
# T4 sequence (whole entry): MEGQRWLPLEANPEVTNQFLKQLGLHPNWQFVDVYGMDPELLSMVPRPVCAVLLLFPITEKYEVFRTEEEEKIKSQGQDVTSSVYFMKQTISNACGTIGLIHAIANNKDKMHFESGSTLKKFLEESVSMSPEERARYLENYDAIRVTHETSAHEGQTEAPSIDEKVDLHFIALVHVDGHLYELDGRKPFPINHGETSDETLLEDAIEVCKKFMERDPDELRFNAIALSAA
# Procedure, shortened: as §1
# [7] = target: T5, UCHL5 (UniProt Q9Y5K5)
# T5 sequence (whole entry): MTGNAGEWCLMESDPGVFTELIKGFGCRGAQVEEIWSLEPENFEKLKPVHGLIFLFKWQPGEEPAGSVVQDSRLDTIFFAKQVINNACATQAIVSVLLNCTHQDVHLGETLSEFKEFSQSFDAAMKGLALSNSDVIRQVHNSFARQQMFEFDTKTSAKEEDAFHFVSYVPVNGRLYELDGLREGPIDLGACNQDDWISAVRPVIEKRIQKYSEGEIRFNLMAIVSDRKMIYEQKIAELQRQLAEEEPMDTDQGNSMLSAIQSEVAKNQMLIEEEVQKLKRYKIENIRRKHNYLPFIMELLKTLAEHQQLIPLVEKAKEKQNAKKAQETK
# Procedure, shortened: as §1
# [8] = target: USP10 (UniProt Q14694)
# Procedure, shortened: as §1
# [9] = target: T6, USP15 (UniProt Q9Y4E8)
# T6 sequence (whole entry): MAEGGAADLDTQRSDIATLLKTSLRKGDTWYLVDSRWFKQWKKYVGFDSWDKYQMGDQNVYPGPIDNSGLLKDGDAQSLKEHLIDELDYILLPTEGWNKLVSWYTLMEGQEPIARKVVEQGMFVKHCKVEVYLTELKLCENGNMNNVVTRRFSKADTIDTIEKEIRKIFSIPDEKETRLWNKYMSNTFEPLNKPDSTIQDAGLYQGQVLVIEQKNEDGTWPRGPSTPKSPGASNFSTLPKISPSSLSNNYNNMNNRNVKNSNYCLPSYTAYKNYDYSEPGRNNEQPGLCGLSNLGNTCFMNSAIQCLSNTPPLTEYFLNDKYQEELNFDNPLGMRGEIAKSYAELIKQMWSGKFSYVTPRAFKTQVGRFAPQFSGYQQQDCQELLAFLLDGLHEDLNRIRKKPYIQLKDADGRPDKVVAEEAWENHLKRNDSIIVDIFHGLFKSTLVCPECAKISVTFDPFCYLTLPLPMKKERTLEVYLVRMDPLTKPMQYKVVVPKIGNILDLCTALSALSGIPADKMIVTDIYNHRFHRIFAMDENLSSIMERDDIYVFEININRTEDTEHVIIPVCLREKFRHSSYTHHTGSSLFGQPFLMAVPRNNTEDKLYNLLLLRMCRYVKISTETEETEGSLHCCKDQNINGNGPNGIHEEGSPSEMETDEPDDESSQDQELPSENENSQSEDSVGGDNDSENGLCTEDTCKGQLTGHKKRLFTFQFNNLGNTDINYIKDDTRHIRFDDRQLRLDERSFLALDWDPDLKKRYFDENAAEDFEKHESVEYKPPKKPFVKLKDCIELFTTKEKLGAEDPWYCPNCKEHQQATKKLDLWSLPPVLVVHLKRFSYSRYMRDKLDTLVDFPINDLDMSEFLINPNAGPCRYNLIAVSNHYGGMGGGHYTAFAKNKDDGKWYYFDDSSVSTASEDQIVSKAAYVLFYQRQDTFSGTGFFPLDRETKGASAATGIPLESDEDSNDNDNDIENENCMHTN
# Procedure, shortened: as §1
# Chain of USP10 (Q14694 whole entry): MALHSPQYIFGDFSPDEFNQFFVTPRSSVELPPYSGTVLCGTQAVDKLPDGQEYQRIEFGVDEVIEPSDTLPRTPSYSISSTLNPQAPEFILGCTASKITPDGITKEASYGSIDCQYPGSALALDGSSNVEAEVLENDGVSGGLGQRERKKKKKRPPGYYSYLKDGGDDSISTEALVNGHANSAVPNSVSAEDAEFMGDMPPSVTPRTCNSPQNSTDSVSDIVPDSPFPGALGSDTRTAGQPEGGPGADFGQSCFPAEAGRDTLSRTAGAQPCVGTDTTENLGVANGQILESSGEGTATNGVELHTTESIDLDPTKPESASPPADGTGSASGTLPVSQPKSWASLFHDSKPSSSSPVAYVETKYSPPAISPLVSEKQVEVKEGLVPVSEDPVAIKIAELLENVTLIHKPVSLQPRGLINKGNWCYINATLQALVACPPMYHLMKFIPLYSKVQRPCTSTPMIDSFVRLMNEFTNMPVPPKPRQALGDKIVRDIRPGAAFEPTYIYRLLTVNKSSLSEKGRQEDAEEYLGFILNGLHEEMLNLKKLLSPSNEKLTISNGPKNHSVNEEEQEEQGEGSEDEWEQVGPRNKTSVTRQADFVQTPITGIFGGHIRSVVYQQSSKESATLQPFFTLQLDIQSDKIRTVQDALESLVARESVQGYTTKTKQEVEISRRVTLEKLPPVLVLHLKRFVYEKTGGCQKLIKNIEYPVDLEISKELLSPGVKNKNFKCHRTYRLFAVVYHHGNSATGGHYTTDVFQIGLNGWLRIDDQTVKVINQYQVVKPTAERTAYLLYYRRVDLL
# Chain of UCHL1 (P09936 whole entry, looked up): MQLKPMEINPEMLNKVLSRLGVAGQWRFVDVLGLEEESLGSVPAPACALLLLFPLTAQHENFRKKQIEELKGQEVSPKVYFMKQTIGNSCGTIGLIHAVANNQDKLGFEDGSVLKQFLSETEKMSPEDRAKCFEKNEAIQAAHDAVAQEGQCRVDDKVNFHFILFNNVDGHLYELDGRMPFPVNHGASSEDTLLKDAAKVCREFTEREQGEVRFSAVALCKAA
structure (smiles),measurement,setting,value
O=C(CCl)N1CCN(C(=O)N2CCCCC2)CC1,log2 ratio of Biotin-Ahx-Ub-VS probe labelling,[1],-1.28 (active)
same,log2 ratio of Biotin-Ahx-Ub-VS probe labelling,[2],-1.17 (active)
same,log2 ratio of Biotin-Ahx-Ub-VS probe labelling,[3],-0.0826
same,log2 ratio of Biotin-Ahx-Ub-VS probe labelling,[4],-0.335
same,log2 ratio of Biotin-Ahx-Ub-VS probe labelling,[5],-2.3 (active)
same,log2 ratio of Biotin-Ahx-Ub-VS probe labelling,[6],-0.528
same,log2 ratio of Biotin-Ahx-Ub-VS probe labelling,[7],-0.96
same,log2 ratio of Biotin-Ahx-Ub-VS probe labelling,[8],-0.21
same,log2 ratio of Biotin-Ahx-Ub-VS probe labelling,[9],-0.839
